Data as given in article PMC4336329 (PLoS ONE, 2015).
The whole screen tested about 310,000 compounds, of which about 14,000 (4.5%) showed an effect of 50% or more. The effect is printed as a negative number. This is one part of a sample in which strong results are shown more often than they occur.

Target: human ether-à-go-go-related gene (hERG) potassium channel (human, UniProt Q12809)
Experiment: primary screen, population patch clamp on CHO cells stably expressing hERG; higher = less effect of the substance
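Further: peak tail current of the secondary pulse compared with the same well before compound.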

Sequence of human ether-à-go-go-related gene (hERG) potassium channel (Q12809 whole entry, looked up): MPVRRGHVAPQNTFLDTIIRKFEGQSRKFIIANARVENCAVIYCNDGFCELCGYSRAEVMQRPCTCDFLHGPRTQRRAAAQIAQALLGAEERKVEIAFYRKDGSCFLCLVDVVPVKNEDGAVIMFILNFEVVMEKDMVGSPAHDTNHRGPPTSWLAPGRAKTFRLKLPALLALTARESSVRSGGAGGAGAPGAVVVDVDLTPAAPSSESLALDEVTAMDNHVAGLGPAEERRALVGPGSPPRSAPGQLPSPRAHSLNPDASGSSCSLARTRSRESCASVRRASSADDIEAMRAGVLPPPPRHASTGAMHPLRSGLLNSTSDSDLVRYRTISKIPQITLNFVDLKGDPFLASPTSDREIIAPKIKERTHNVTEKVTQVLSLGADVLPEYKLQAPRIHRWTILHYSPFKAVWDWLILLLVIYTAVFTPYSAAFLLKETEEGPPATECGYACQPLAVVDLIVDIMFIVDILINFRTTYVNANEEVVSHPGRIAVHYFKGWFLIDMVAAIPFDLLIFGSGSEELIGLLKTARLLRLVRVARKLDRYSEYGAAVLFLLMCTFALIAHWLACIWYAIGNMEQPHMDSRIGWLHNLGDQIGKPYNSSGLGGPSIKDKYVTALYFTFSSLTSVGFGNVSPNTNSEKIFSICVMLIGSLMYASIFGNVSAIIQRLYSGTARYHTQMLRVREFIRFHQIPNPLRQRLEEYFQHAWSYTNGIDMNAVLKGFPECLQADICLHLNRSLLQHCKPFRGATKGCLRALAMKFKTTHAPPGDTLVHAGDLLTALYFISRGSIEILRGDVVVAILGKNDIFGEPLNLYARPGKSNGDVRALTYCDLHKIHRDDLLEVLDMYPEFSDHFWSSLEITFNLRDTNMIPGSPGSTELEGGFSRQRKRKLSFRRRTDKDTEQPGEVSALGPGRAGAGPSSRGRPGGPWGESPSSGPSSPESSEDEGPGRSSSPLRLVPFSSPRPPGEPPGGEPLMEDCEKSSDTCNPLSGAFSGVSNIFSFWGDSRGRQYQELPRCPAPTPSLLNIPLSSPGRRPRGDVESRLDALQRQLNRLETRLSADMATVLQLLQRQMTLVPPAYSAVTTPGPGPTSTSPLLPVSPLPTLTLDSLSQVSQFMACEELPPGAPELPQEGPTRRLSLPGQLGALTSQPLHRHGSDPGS

Structure (SMILES) | hERG current change (%, negative = inhibition) at 10uM
CCOc1ccc(/C=N/NC(=O)c2[nH]ncc2Br)c(O)c1 | 4.05%
O=C(NCc1ccncc1)c1ccc(Cl)c(S(=O)(=O)N2CCCCC2)c1 | -22.4%
O=C(C[n+]1cccc2ccccc21)c1ccc(Br)cc1.[Br-] | -45.1%
CCCNS(=O)(=O)c1cccc2cccnc12 | -6.32%
Nc1c(C(=O)NCC2CCCO2)c2nc3ccccc3nc2n1-c1ccccc1 (centres unmarked) | 2.35%
COc1ccc2cc(-c3[nH]ncc3CNCCn3nc(C)cc3C)ccc2c1 | -63.2%
COCCNc1nc2c(c(=O)n(Cc3ccccc3F)c(=O)n2C)n1C | -15.8%
CCOCC(=O)Nc1ccc([N+](=O)[O-])cc1C | 5.75%
Cc1ccc(-n2c(=O)c3c4c(sc3n(Cc3cc(=O)n5ccccc5n3)c2=O)CCC4)cc1C | -69.1%
CCCc1cnc(N2CCN(C(=O)c3ccccc3)CC2)nc1 | -57.1%
NC(=O)Cn1c(=O)n(CCCC(=O)NC2CCN(Cc3ccccc3)CC2)c(=O)c2ccccc21 | -6.48%
O=C(O)c1ccccc1C(=O)Nn1cnnc1 | 10.6%
O=C(O)c1cc(S(=O)(=O)N2CCCCCC2)ccc1Cl | 20%
N#Cc1ccccc1Cn1c(-c2cscn2)nc2ccccc21 | -7.78%
Cc1ccc(S(=O)(=O)N2CCC(=O)N(C(COCc3ccccc3)C(C)C)CC2)cc1 (centres unmarked) | -23.2%
CCCOP(=O)(c1ccc(N(C)C)cc1)C(O)c1ccc(N(C)C)cc1 (centres unmarked) | 12.8%
CC(=O)c1ccc(N2CCN(C(=O)CCS(=O)(=O)c3ccc4c(c3)CCN4C(C)=O)CC2)cc1 | 3.77%
CCOc1ccc2nc(NS(=O)(=O)Cc3ccccc3)sc2c1 | 9.15%
CC12C=CC3(O1)C(C(=O)N1CCCOC13)C2C(=O)O (centres unmarked) | -2.54%
CCOC(=O)c1c(NC(C)=O)sc2c(OCCN(CC)CC)c(Br)ccc12 | -54.8%
Cc1nnc(N2CCC(C(=O)N3CCCCC3)CC2)c2nn(-c3ccc(Cl)cc3)c(C)c12 | -73.9%
CC1CC(C)CN(CCCn2c(=S)[nH]c3ccccc3c2=O)C1 (centres unmarked) | -53%
Cc1nc2ccc3nc(NC(=O)c4ccc5c(c4)OCCO5)sc3c2s1 | 2.9%

Structure (SMILES) | hERG current change (%, negative = inhibition) at 10uM
COCCCNC(=O)c1ccccc1Sc1ccc(NC(C)=O)nc1 | 25.8%
CCN(CC(=O)Nc1ccccc1OC)C(=O)c1cc(-c2ccccc2)nn1-c1ccccc1 | -36.9%
C/C=C(\C)CN1CCC(n2nccc2NC(=O)CCc2ccccc2)CC1 | -28.9%
CCN1CCN(c2ncc(C(=O)Nc3ccccc3C(=O)OC)c3ccccc23)CC1 | -47.2%
COc1ccccc1CNC(=O)CCC(=O)N1CCOc2ccc(Cl)cc21 | -5.43%
CCCCOC(=O)c1cc(=O)[nH]c2ccc(C)cc12 | 5.6%
Br.O=C(CN1CCCCC1)c1cccc(Br)c1 | 7.58%
O=C(CCCC(=O)N(CC(=O)NC1CCCC1)c1cccc(F)c1)Nc1ccccn1 | 4.77%
Cl.O=C1c2cccc3cccc(c23)C(=O)N1CC1CCN(CC(O)COc2ccc3ccccc3c2)CC1 (centres unmarked) | -46.1%
Cc1ccc(-c2csc3nnc(SCC(=O)N4CCN(Cc5ccccc5)CC4)n23)cc1 | -55.3%
CCOC(=O)c1ccc(NC(=O)Nc2ccon2)cc1 | 6.02%
CCCCCCNC(=O)N[C@H](Cc1ccc(O)cc1)C(=O)NCCC[C@H]1CN2C(=NC[C@H]2CCC)N1CC1CCC1 | 9.27%
S=C(NCc1ccco1)Nc1cccc(Cl)c1 | -6.16%
COc1ccc(C2c3c(ncn(CCCO)c3=N)Oc3ccc4ccccc4c32)cc1 (centres unmarked) | -33.9%
COc1ccc(C(=O)N2CCN(c3ccccc3OC)CC2)cc1 | 21%
COc1ccc(C(=O)NC2CC(C)(C)Cc3c2cnn3-c2ccccc2)c(OC)c1 (centres unmarked) | -2.5%
COC(=O)c1c(-c2cccs2)csc1NC(=O)CSc1ncnc2sc(C)c(C)c12 | 0.474%
CC(NC(=O)COC(=O)/C=C/c1cccc(C(F)(F)F)c1)c1ccccc1 (centres unmarked) | 15.2%
COCCN(Cc1cc2ccc(C)c(C)c2nc1Cl)C(=O)N1CCOCC1 | -11%
CCN1CCN(C(c2ccccc2)c2nnnn2Cc2ccccc2)CC1.Cl (centres unmarked) | -27.4%
COc1ccccc1-c1ccc(SCC(=O)NC2CCCCC2)nn1 | -72%
O=C(O)CCc1nnc2n(Cc3ccc(F)cc3)c(=O)c3ccccc3n12 | 6.3%
C=CCn1c(SCC(=O)N2CCOCC2)nc2ccccc2c1=O | -28.4%

Structure (SMILES) | hERG current change (%, negative = inhibition) at 10uM
O=C(/C=C/c1ccco1)NCC1(c2ccccc2)CCCC1 | -4.49%
CC1CCN(CCCn2c(SCC(=O)NC3CCCC3)nc3ccccc3c2=O)CC1 | -77%
O=C(CSc1nc(-c2ccccc2)cs1)N1CCc2ccccc21 | 3.61%
Brc1ccc(OCCOCCN2CCOCC2)cc1 | -9%
COC(=O)CN=C1OC(=O)N2C(=O)C3=C4[C@@H](C[C@H]5C(=O)N(c6ccccc6)C(=O)[C@H]5[C@H]4[C@@]12Cc1ccccc1)[C@H]1C(=O)N(c2ccccc2)C(=O)[C@H]1[C@H]3C | 4.25%
COc1ccc(N2CCN(C(=O)c3ccc4c(c3)[nH]c(=S)n3c5ccccc5nc43)CC2)cc1 | 16.7%
CCOC(=O)c1sc2ncn(C(CC)C(=O)OC)c(=O)c2c1C (centres unmarked) | 9.35%
FC(F)(F)c1cccc(NC(=S)N2CCN(c3cccc(C(F)(F)F)c3)CC2)c1 | 16.6%
COc1ccc(C(C)n2c(C)c3c(C)nnc(C)c3c2C)cc1 (centres unmarked) | -57.9%
CCNc1nc(OC)nc(SCC(=O)Nc2ccccc2)n1 | 17.2%
O=C(CN(C(=O)c1csnn1)c1cccc2c1CCCC2)NCc1ccc(F)cc1 | -57.7%
CCc1ccc(CN(C(=O)c2cc3ccccc3oc2=O)C2CCS(=O)(=O)C2)cc1 (centres unmarked) | -56.5%
COc1ccc(Nc2nc(N)nc(CSC(=S)N3CCCCC3)n2)cc1 | 0.179%
CC(Sc1ccccc1)C(=O)N(CCC#N)Cc1cccnc1 (centres unmarked) | 6.64%
c1ccc(Cn2nnnc2C(c2ccccc2)N2CCN(c3nc4ccccc4s3)CC2)cc1 (centres unmarked) | -11.7%
CCOC(=O)C1=C(CN2CCN(C(=O)c3ccco3)CC2)NC(=O)NC1c1ccc(C)cc1 (centres unmarked) | -63.2%
CSc1ncccc1C(=O)Nc1nccs1 | -22.8%
COC(=O)c1c2c(nc3ccccc13)CCC2 | -3.81%
CC1CCCN(S(=O)(=O)c2ccc3oc(=O)ccc3c2)C1 (centres unmarked) | -19.4%
CCCN(CC(=O)Nc1ccc(Cl)cc1Cl)C(=O)/C=C/c1cccc([N+](=O)[O-])c1 | -15.6%
COc1ccc(SCC(=O)Nc2ccc(N3CCN(C)CC3)c(F)c2)cc1 | -49.7%
O=C(O)C1CCCC2CN3CCc4c([nH]c5ccccc45)C3C(O)C21 (centres unmarked) | 13.7%
CCOC(=O)C1(CCOc2ccccc2)CCN(Cc2nccn2CC)CC1 | -58.2%

Structure (SMILES) | hERG current change (%, negative = inhibition) at 10uM
c1csc(-c2nc(NCC3CCCO3)c3ccccc3n2)c1 (centres unmarked) | -20.5%
CCCNC(=O)OCc1cccnc1Sc1ccc(C)cc1 | -30%
Cc1cccc(C)c1NC(=O)CSc1nc(-c2ccco2)cc(C(F)(F)F)n1 | 4.77%
CCOc1ccc(NC(=O)CN(C)C(=O)c2cccnc2Sc2ccccc2Cl)cc1OCC | -8.63%
O=C(Nc1ccc(CN2CCOCC2)cc1)c1ccc(-c2cccc(Cl)c2)o1 | -52.8%
N/C(=N\OC(=O)Cc1ccc([N+](=O)[O-])cc1)c1cccc(Br)c1 | 3.08%
O=c1nc2ccc(Cl)cn2c2ccc(S(=O)(=O)N3CCCCC3)cc12 | -0.392%
O=C(Nc1ccnn1C1CCN(CCCc2ccccc2)CC1)c1ccccc1 | -80.8%
CCCn1nnc(NC(=O)COc2ccc(C3CCCCC3)cc2)n1 | -31.1%
CN(C)CCCNc1oc(-c2ccccc2Cl)nc1S(=O)(=O)c1ccc(F)cc1 | -59.9%
COc1ccc2[nH]c3c(c2c1)CCN1C(=O)N([C@@H](C)C(=O)NC2CCN(Cc4ccccc4)CC2)C(=O)[C@]31C | -48.8%
CCOc1ccccc1CNc1nc2nc3c(c(=O)n2[nH]1)CCC3 | 19.6%
Cl.c1ccc2c(CN3CCCCCC3)c[nH]c2c1 | -18.1%
CCN(CC)CCn1c2ccc(F)cc2c2nc(C)sc21.Cl | -54.3%
CC(=O)c1csc(CS(=O)(=O)c2ccccn2)n1 | 5.4%
CC(=O)c1cccc(Nc2nc(-c3ccccc3)nc3ccccc23)c1.Cl | 26.9%
CCOc1ccc(CNC(=O)CCC(=O)N2Cc3cccc(OC)c3Oc3ncccc32)cc1 | -44.3%
Cn1c(CCNC(=O)C(C)(C)C)nc2ccccc21 | 16.4%
N#Cc1cc(NC2CCCC2)c([N+](=O)[O-])cc1C#N | -5.68%
O=C(N/N=C/c1ccc[nH]1)c1ccccc1[N+](=O)[O-] | 19.9%
